# Test results published in PubChem BioAssay AID435019 (Southern Research Specialized Biocontainment Screening …, 2010).
# Among all 2,300 compounds or so, about 1,200 (52%) were called active. The rule behind the calls is not given here. The set was probably picked from earlier hits. This is one part of the list. Measured potencies and affinities stand elsewhere.
# Test: mammalian cell cytotoxicity, dose response, cytotoxicity control for M. tuberculosis inhibitor project (AID 435019);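 note: 0% = background wells and 100% = vehicle-treated cells; lower values mean fewer viable cells so more cytotoxicity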
# Conditions: cytotoxicity counter-screen; series mostly up to 40 µM; viability: at the top concentration
row,SMILES,viability
1,O=C(c1ccc(CNc2c(N3CCCC3)c(=O)c2=O)cc1)N1CC=C(c2ccccc2)CC1,91.6% (inactive)
2,O=c1oc(-c2cccs2)nc2c1cnn2-c1ccccc1,97.4% (inactive)
3,Cc1nc2ccc(NC(=O)N(C(C)C)C(C)C)cc2s1,93.6% (inactive)
4,CCN1c2ccccc2N(C)C1(C)c1ccccc1 (stereo not drawn),94.9% (inactive)
5,COC(=O)CSc1ncnc2c1sc1nc3c(cc12)COC(C)(C)C3,82.5% (inactive)
6,Cc1ccc(NC(=O)COC(=O)C(NS(=O)(=O)c2ccc(Cl)cc2)C(C)O)cc1C (stereo not drawn),86.8% (inactive)
7,Fc1ccc(N/N=C2/CC(c3ccccc3)Oc3ccccc32)c(F)c1 (stereo not drawn),97.5% (inactive)
8,CCCCc1cc(=O)oc2cc(O)ccc12,86.2% (inactive)
9,CCCCN1C(=N)N([C@@H](CCC)CN2CCC[C@H]2CN2C(N)=NC[C@@H]2Cc2ccccc2)C[C@H]1Cc1ccccc1,92.3% (inactive)
10,O=C(CNC(=O)c1ccc(Cl)cc1)c1ccc(Cl)cc1,87.5% (inactive)
11,CCOC(=O)COc1cc(O)c2c(=O)cc(-c3ccccc3)oc2c1,102% (inactive)
12,CC(=O)/C=C(\C)Nc1ccccc1O,84.8% (inactive)
13,N#Cc1nccnc1S(=O)(=O)c1cccs1,99.3% (inactive)
14,CCOC(=O)C(=NC1CCS(=O)(=O)C1)NNc1ccc(Br)cc1 (stereo not drawn),99.3% (inactive)
15,O=C(C[n+]1ccc(C(=O)c2ccccc2)cc1)Nc1ccc(C(F)(F)F)cc1,104% (inactive)
16,C/C(=N\NC(N)=S)c1ccc(Cl)s1,88.2% (inactive)
17,O=C(NNc1ccc([N+](=O)[O-])cc1)c1ccco1,101% (inactive)
18,O=C(C/C=N\OCc1ccc([N+](=O)[O-])cc1)Nc1ccc(F)cc1F,96.9% (inactive)
19,CC1=C(C)C(=O)C(CCCCC#CCCCC#CCO)=C(C)C1=O,84.5% (inactive)
20,CC1CCCCC1NC(=O)c1ccc2c(c1)[nH]c(=O)n2C1CCCC1 (stereo not drawn),94.4% (inactive)
21,CCCCOC(=O)CSc1nnc(-c2ccc(Cl)cc2Cl)o1,95.3% (inactive)
22,COc1ccc(-c2cc(O)cc(O)c2)cc1,84.8% (inactive)
23,COc1ccc(N=Cc2c(O)cc(C)oc2=O)cc1,92.7% (inactive)

row,SMILES,viability
1,Cn1c(N)c(C(=O)COC(=O)c2ccc([N+](=O)[O-])o2)c(=O)n(C)c1=O,87.2% (inactive)
2,CSc1cccc(N=C2C(=O)Nc3ccccc32)c1,92.1% (inactive)
3,Cc1ccc(Nc2nc(CSc3nnc(-c4cccs4)o3)cs2)cc1,86.8% (inactive)
4,Fc1ccc(-c2nnc(CSc3nnc(-c4cccs4)o3)o2)cc1,95.8% (inactive)
5,CCCNC(=S)Nc1ccc(Nc2ccccc2)cc1,83% (inactive)
6,COc1ccc(NC(=O)CN(C)CC(=O)Nc2sc3c(c2C(N)=O)CCC3)cc1,90.6% (inactive)
7,CCOC(=O)N1CCN(C(=O)CSc2nnc(-c3ccc(Cl)s3)o2)CC1,95.8% (inactive)
8,CC1(C)CC(=O)C2=C(C1)OC(N)=C([N+](=O)[O-])C2c1ccc(C#N)s1 (stereo not drawn),84.6% [at 20 µM] (inactive)
9,Clc1ccc(CSc2ncn[nH]2)cc1,88.4% (inactive)
10,Nc1ccc(OCc2ccco2)cc1,89.3% (inactive)
11,CCCn1nc(C(=O)NNC(=O)c2ccc(C)c(C)c2)c2ccccc2c1=O,99.7% (inactive)
12,CCOC(=O)c1ccc(NC(=O)CCc2nc(-c3ccc(Cl)cc3)no2)cc1,92.1% (inactive)
13,CCOC(=O)c1ccc(NC(=O)CSc2ccc(-c3cccnc3)nn2)cc1,98.3% (inactive)
14,COc1cccc(/C=C/c2nc(C#N)c(NCC(C)C)o2)c1,95.4% (inactive)
15,O=C(CCc1c[nH]c2ccccc12)N1CCN(S(=O)(=O)c2ccccc2)CC1,87.8% (inactive)
16,CN(C)CCCN(C(=O)c1ccc([N+](=O)[O-])s1)c1nc2cc3c(cc2s1)OCCO3,86.4% (inactive)
17,Cc1ccc(-n2nnc3c(=O)oc4ccccc4c32)cc1,98.7% (inactive)
18,Oc1cccc(-c2nc3ccccc3s2)c1,92.2% (inactive)
19,Cc1nc2sccn2c(=O)c1CCN1CCC(=C(c2ccccc2)c2ccc(F)cc2)CC1,89.2% (inactive)
20,Nc1c(C(=O)NC2CCCCC2)nsc1C(=O)OCC(=O)NC1CCCCC1,94% (inactive)
21,O=c1[nH]c(=O)n(C2CCCO2)cc1F (stereo not drawn),94.6% (inactive)
22,NN/C(=C\[N+](=O)[O-])Nc1ccc(Cl)cc1,87.6% (inactive)
23,Cc1ccc(CN2CCN(/N=C/c3ccc(Cl)c([N+](=O)[O-])c3)CC2)cc1,82.9% (inactive)

row,SMILES,viability
1,CSc1ccc(CNC(=O)C2Cc3cc(S(=O)(=O)N4CCCCC4)ccc3N2C(C)=O)cc1 (stereo not drawn),90% (inactive)
2,CC(C)CS(=O)(=O)C1=NN2C(=N)/C(=C\c3ccc(OC(=O)c4ccco4)cc3)C(=O)N=C2S1,88.1% (inactive)
3,CCCOC(=O)c1ccc(-c2ccc(C=O)o2)cc1,87.9% (inactive)
4,COC(=O)CC(=O)N1CCN(c2ccc(Cl)c(Cl)c2)CC1,86.9% (inactive)
5,O/N=C/c1cn(-c2ccc(Cl)cc2)nn1,98% (inactive)
6,CSCCOC(=O)COc1ccc(/C=N/NC(=O)c2c(Cl)cnn2C)cc1,102% (inactive)
7,O=C1CCC(=O)N1CNc1ccc(Oc2ccccc2)cc1,88.9% (inactive)
8,O/N=C/c1ccc2ccccc2c1,90.8% (inactive)
9,Nc1cc(C(=O)OCC(=O)NNC(=O)c2cccs2)ccc1Cl,96.5% (inactive)
10,CCCNc1nc(-c2cc(C(=O)Nc3ccccc3)on2)cc(C(C)C)n1,90.3% (inactive)
11,CO/N=C(\Cn1ncc(N2CCCC2)c(Cl)c1=O)c1ccc(Cl)cc1,87.1% (inactive)
12,O=C(COc1cc(O)c2c(=O)c3ccccc3oc2c1)OCc1ccccc1,101% (inactive)
13,C=CCC1(CC=C)CCCN1C(=O)c1cc(COc2ccc(-n3cncn3)cc2)on1,64.9% (inactive)
14,O=[N+]([O-])c1ccc(-c2csc(NN=C3CCCC3)n2)cc1,96.1% (inactive)
15,Cn1nc(C(F)(F)F)c2cc(NC(=O)OCC(C)(C)C)sc21,90.9% (inactive)
16,CCCCCCN=C1CC(C)(C)CC(=O)/C1=C(/O)CCC,83.1% (inactive)
17,S=C(NCCc1ccccc1)NN=C1CCCCCC1,94.1% (inactive)
18,Cc1occc1-c1nnc(SCC(=O)NCCc2ccccc2)o1,91.9% (inactive)
19,O=S(Cc1ccc(Br)cc1)Cc1nnc(SCc2ccc(Cl)cc2)n1-c1ccccc1 (stereo not drawn),53.3% (inactive)
20,COC(OC)c1ccnc(-c2ccc(OC(=O)c3cccs3)cc2)n1,92.7% (inactive)
21,O=C(COC(=O)c1cccs1)c1ccccc1,101% (inactive)
22,CCOC(=O)c1ccc(OC(=O)CCCCCN=C(N)N)cc1,94.7% (inactive)
23,CC1(C)CC(=O)c2c(O)cc(OCc3ccc(Br)cc3)cc2O1,82.1% (inactive)

row,SMILES,viability
1,CCOc1ccc(NC(=O)CCc2nnc3ccc(N4CCC(C)CC4)nn23)cc1,89% (inactive)
2,Cc1ccc(C(C)C)c(OCC(=O)OCc2c(C)noc2C)c1,95.7% (inactive)
3,Cc1ccccc1Nc1nc(N)nc(COC(=O)c2ccc([N+](=O)[O-])o2)n1,91.6% (inactive)
4,Cc1ccc(Nc2nc(N)nc(CN3CCc4ccccc4C3)n2)cc1,82.5% (inactive)
5,CCOC(=O)CN(C#N)c1nc(N(C)C)nc(N(C)C)n1,98.9% (inactive)
6,CN(C)N=Nc1nc[nH]c1C(N)=O,99.6% (inactive)
7,CCNc1nc(NCC)n2c(SC(C(=O)Nc3cc(C)ccc3C)c3ccccc3)nnc2n1 (stereo not drawn),87.6% (inactive)
8,Cn1cc(/C=C2\C(=O)NC(=O)N(c3ccccc3)C2=O)c2ccccc21,95.5% (inactive)
9,CC(C)(Oc1ccc(Cl)cc1)C(=O)OCC(=O)N1CCN(c2ccccc2)CC1,89.3% (inactive)
10,CC(C)Cn1c(N2CCN(C(=O)/C=C/c3ccccc3)CC2)nc2ccccc21,92.8% (inactive)
11,CCN(CC)C(=O)Oc1ccc2c(=O)c(-c3ccc(OC)cc3)coc2c1,81.8% (inactive)
12,CN(C)C(=O)C1C2NC(=S)N(c3ccc(Cl)cc3)C1(C)Oc1ccc(Cl)cc12 (stereo not drawn),93.5% (inactive)
13,COc1cc(NC(=O)C/C(C)=N/NC(=O)c2ccccn2)c(OC)cc1Cl,91.8% (inactive)
14,O=c1oc2cc(O)ccc2c2ccccc12,93.3% (inactive)
15,Cc1ccc(-c2ccc(/C=N/c3ncn[nH]3)o2)cc1Cl,94.2% (inactive)
16,C=C(C)C1CC=C(C)/C(=N/NC(=O)CNc2ccc(OCC)cc2)C1 (stereo not drawn),97.4% (inactive)
17,CCCOC(=O)CSc1nc(N2CCOCC2)c2c(c1C#N)CC(C)(C)OC2,88.7% (inactive)
18,O=C(c1ccc(C#Cc2ccccc2)o1)N1CCN(c2ccccn2)CC1,95.5% (inactive)
19,O=C(Oc1ccc(-c2cn3c(n2)SCC3)cc1)c1ccccc1,91.9% (inactive)
20,CC(=Nc1ccc(C)c(C)c1)C1=C(O)CSC1=O,103% (inactive)
21,Oc1ccccc1C=NC1=NN(c2cccc(C(F)(F)F)c2)CC1,94% (inactive)
22,O=C(O)c1ccccc1C(=O)NNc1ccc(Cl)cc1Cl,102% (inactive)
23,Cc1nn(C(C)(C)C)c(NC(=O)c2ccc(Cl)cc2Cl)c1Br,98.6% (inactive)

row,SMILES,viability
1,O=C(C[n+]1cc(-c2ccc(Cl)cc2)n2c1CCC2)Nc1nc(-c2ccccc2)cs1,102% (inactive)
2,COc1ccc(N=c2ssnc2Cl)cc1,98.1% (inactive)
3,O=C(CSc1cccc[n+]1[O-])c1cccs1,94.3% (inactive)
4,CCN(CC)CCN(C(=O)c1ccc(S(=O)(=O)N2CCCC2)cc1)c1nc2cc(C)cc(C)c2s1,82.7% (inactive)
5,O=C(OCC(=O)N1CCCc2ccccc21)c1ccc(S(=O)(=O)C(F)F)cc1,98.4% (inactive)
6,COc1cc(C(=O)N/N=C/c2cc([N+](=O)[O-])cs2)cc(OC)c1OC,57% (inactive)
7,Cc1ccc(CN2CCN(Cc3ccc(-n4cccn4)cc3C)CC2CCO)cc1 (stereo not drawn),94.7% (inactive)
8,COc1ccc(N=C/C=C2/C=C(c3ccccc3)OC(C)(C)O2)cc1,90.1% (inactive)
9,N#CC(C#N)=C(N)CSc1cccc[n+]1[O-],98.7% (inactive)
10,CCOc1ccc(-c2nn3c(-c4ccccc4)nnc3s2)cc1,94.3% (inactive)
11,CCOc1ccc(N=C(NC#N)SCC(=O)NC2CC2)cc1,96.3% (inactive)
12,COc1ccc(Cc2nnc(SCC(=O)N(c3ccccc3)C(C)C)n(N)c2=O)cc1,88.1% (inactive)
13,CC(C)Oc1ccc(NC(=O)Oc2ccccc2)cc1,98.2% (inactive)
14,CC(c1nc2ccccc2c(=O)[nH]1)N(C)CCOc1ccc(Cl)cc1 (stereo not drawn),94.2% (inactive)
15,CCOC(=O)C1CCN(C(=O)c2ccc3c(c2)NC(=O)/C(=C/c2ccccc2)S3)CC1,90% (inactive)
16,CN(C)c1ccc(CNc2nc(-c3ccccc3)nn2S(C)(=O)=O)cc1,97.1% (inactive)
17,Nc1ccc(N=Nc2ccccc2)c(N)n1,80.2% (inactive)
18,C#CCOC(=O)/C(=C/c1ccc(F)cc1)NC(C)=O,96.9% (inactive)
19,COc1ccc(-n2c(-c3ccc(Cl)cc3)c[n+]3c2CCc2ccccc2-3)cc1,89.3% (inactive)
20,Cc1ccc(C(=O)C[n+]2cc(-c3ccc(C)cc3)n3c2CCCCC3)cc1,87.2% (inactive)
21,O=C(CN1CCN(Cc2ccc(Cl)cc2)CC1)N/N=C/C=C/c1ccccc1[N+](=O)[O-],90% (inactive)
